Activity calls are given as the source filed them. The calls were made as follows: active = hit-call score of the fitted dose curve at least 0.9, where 1 is the maximum; inactive = score below 0.9.
Columns and labels:
[1] = target: Bile acid receptor (Homo sapiens) (UniProt Q96RI1); experiment: ATG_IR1_CIS: Attagene CIS-FACTORIAL HepG2 Assay for human Nuclear Receptor Subfamily 1 Group H Member 4 (NR1H4), IR1 submotif (AID 2282946); settings: IR1 reporter transcription, actives raise or lower the signal
Chain of Bile acid receptor (Homo sapiens) (Q96RI1 whole entry, looked up): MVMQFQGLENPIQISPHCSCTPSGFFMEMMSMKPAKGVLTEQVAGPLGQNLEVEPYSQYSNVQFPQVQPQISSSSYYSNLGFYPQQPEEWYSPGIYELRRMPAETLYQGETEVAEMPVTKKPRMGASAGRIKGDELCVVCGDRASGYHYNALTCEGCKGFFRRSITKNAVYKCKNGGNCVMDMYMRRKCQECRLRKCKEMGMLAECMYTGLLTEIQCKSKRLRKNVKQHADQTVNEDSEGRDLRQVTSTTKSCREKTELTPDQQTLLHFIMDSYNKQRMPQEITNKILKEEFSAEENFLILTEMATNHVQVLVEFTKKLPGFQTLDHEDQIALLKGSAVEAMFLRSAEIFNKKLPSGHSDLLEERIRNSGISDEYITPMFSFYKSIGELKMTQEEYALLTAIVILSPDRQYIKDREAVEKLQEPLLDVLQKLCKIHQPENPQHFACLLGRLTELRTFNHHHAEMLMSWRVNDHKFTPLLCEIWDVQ
Summary of the method: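 Transient MRTU transfection, HepG2; 24 h dosing; RNA → RT-PCR → 6-FAM primer extension → HpaI digest → capillary electrophoresis fluorescence. Gain/loss of signal fitted relative to DMSO.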

[2] = ATG_ISRE_CIS: Attagene CIS-FACTORIAL HepG2 Assay for human Interferon Regulatory Factor 1 (IRF1) binding to an Interferon-Stimulated Response Element (ISRE) (AID 2282948); settings: HepG2 ISRE cis-reporter (Attagene), mRNA transcription readout; actives raise or lower the signal
Summary of the method: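 Quantitation relies on labelled RT-PCR fragments separated by capillary electrophoresis. Human HepG2 cells bearing cis-promoter reporter constructs were treated 24 h; DMSO served as baseline for bidirectional fitting.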

[3] = ATG_M_32_CIS: Attagene CIS-FACTORIAL HepG2 Assay for M32 Transcription Factor (Internal Marker) (AID 2282949); settings: HepG2 Attagene cis-factorial M32 reporter, mRNA; actives raise or lower the signal;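 also: background control marker of the multiplexed CIS panel rather than a real target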
Summary of the method: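 HepG2 cells transiently transfected with multiplexed cis-regulated reporter units, dosed 24 h. Reporter mRNA quantified by RT-PCR, 6-FAM labelling, HpaI digestion and capillary electrophoresis; bidirectional fit vs DMSO.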

[4] = ATG_M_06_CIS: Attagene CIS-FACTORIAL HepG2 Assay for M06 Transcription Factor (Internal Marker) (AID 2282950); settings: HepG2 Attagene CIS-FACTORIAL M06 internal marker reporter; actives raise or lower the signal
Summary of the method: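 Steps: transfect HepG2 with multiplexed cis-element reporter constructs; dose chemical 24 h; extract RNA with DNase treatment; reverse-transcribe, PCR-amplify, 6-FAM label, HpaI digest; separate fragments by capillary electrophoresis. Activity fitted both directions versus DMSO.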

[5] = target: Hepatocyte nuclear factor 6 (Homo sapiens) (UniProt Q9UBC0); experiment: ATG_HNF6_CIS: Attagene CIS-FACTORIAL HepG2 Assay for human Hepatocyte Nuclear Factor 6 (HNF6) (AID 2282952); settings: HepG2 Attagene cis-factorial HNF6 reporter transcription; actives raise or lower the signal
Chain of Hepatocyte nuclear factor 6 (Homo sapiens) (Q9UBC0 whole entry, looked up): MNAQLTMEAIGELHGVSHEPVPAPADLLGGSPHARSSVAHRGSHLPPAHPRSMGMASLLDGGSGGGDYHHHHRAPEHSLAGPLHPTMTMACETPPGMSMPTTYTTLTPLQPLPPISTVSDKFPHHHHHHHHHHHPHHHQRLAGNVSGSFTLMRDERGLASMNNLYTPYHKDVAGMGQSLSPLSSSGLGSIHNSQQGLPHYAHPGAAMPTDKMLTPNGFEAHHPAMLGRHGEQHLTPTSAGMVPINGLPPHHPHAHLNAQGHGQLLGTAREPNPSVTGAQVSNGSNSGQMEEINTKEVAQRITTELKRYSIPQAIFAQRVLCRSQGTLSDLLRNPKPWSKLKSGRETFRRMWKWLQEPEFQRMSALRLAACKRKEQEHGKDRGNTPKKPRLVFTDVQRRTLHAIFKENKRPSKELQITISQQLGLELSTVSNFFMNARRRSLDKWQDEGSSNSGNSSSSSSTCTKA
Summary of the method: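 HepG2, transient MRTU transfection (cis promoters); 24 h chemical exposure; total RNA → oligo(dT) RT → PCR → 6-FAM labelling → HpaI cut → CE; bidirectional fit vs DMSO.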

[6] = target: Heat shock factor protein 1 (Homo sapiens) (UniProt Q00613); experiment: ATG_HSE_CIS: Attagene CIS-FACTORIAL HepG2 Assay for human Heat Shock Transcription Factor 1 (HSE) (AID 2282953); settings: HepG2 HSE cis-reporter, Attagene RNA transcription; actives raise or lower the signal
Chain of Heat shock factor protein 1 (Homo sapiens) (Q00613 whole entry, looked up, the tested form may be a part): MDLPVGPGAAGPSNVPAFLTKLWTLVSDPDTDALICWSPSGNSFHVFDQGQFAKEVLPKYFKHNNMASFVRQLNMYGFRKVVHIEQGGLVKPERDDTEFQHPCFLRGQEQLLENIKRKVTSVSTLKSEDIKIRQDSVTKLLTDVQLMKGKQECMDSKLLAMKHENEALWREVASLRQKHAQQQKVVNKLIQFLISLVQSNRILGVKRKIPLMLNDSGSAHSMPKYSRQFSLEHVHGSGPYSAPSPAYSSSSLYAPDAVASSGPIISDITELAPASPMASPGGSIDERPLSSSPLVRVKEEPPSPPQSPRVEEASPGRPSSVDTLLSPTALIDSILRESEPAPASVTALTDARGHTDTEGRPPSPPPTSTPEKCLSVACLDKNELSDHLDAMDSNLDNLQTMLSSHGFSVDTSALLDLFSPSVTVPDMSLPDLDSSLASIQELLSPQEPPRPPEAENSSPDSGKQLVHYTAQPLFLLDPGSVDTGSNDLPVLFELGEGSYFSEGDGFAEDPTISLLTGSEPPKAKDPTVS
Summary of the method: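 Cells were transfected with cis-element-driven reporter constructs, dosed for 24 h, then total RNA was reverse-transcribed and reporter cDNA amplified, FAM-labelled and digested with HpaI. Fragments were resolved by capillary electrophoresis; gain or loss was fitted against DMSO.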

[7] = ATG_MRE_CIS: Attagene CIS-FACTORIAL HepG2 Assay for human Metal Responsive Element (MRE) (AID 2282954); settings: HepG2 MRE cis-reporter transcription, Attagene multiplex; actives raise or lower the signal
Summary of the method: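 Step one: transfect HepG2 with cis-regulated reporter units. Step two: dose 24 h. Step three: isolate RNA, RT-PCR, 6-FAM label, HpaI digest, capillary electrophoresis. Fit bidirectionally to DMSO.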

[8] = ATG_PBREM_CIS: Attagene CIS-FACTORIAL HepG2 Assay for human Phenobarbital-responsive Enhancer Module (PBREM) (AID 2282955); settings: HepG2 PBREM cis-reporter, Attagene multiplexed transcription; actives raise or lower the signal
Summary of the method: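 Endogenous transcription factor activity was read from reporter transcripts in transiently transfected human HepG2 liver cells after 24 h dosing. RT-PCR products were fluorescently labelled, HpaI-cut and sized by capillary electrophoresis; activity fitted bidirectionally against DMSO baseline.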

[9] = ATG_GRE_CIS: Attagene CIS-FACTORIAL HepG2 Assay for human Glucocorticoid Response Elements (GRE) (AID 2282947); settings: HepG2 GRE cis-reporter, Attagene multiplex mRNA; actives raise or lower the signal
Summary of the method: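 Following 24 h chemical exposure of transiently transfected HepG2 cells, total RNA was reverse-transcribed and reporter cDNA amplified, fluorescently labelled and sized by capillary electrophoresis. Signal gain or loss was fitted relative to DMSO vehicle.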

[10] = target: Hypoxia-inducible factor 1-alpha (Homo sapiens) (UniProt Q16665); experiment: ATG_HIF1a_CIS: Attagene CIS-FACTORIAL HepG2 Assay for human Hypoxia Inducible Factor 1 (HIF1A) (AID 2282951); settings: HepG2 Attagene cis-factorial HIF1a reporter transcription; actives raise or lower the signal
Chain of Hypoxia-inducible factor 1-alpha (Homo sapiens) (Q16665 whole entry, looked up): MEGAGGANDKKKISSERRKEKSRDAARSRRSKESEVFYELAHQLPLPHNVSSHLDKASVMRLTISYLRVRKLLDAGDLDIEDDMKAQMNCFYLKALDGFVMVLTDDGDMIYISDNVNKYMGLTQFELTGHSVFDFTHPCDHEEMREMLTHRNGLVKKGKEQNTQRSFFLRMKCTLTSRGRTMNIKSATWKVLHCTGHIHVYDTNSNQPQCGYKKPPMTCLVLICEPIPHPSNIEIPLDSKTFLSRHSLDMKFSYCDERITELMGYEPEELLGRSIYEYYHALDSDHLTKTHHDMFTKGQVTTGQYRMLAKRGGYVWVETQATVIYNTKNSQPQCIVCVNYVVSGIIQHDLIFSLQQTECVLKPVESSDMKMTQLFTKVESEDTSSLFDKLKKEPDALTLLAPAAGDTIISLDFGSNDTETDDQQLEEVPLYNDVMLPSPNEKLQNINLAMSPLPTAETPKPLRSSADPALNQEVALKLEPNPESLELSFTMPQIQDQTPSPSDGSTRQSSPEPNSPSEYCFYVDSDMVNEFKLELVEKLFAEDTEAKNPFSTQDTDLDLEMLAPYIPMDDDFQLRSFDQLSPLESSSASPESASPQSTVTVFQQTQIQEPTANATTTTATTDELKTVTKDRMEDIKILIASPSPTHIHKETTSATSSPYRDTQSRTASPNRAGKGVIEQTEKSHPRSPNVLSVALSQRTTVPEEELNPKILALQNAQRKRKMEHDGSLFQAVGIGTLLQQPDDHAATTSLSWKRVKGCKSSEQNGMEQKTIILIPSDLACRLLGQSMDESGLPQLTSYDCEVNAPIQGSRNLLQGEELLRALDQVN
Summary of the method: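 Activity is fitted in both directions relative to DMSO. Reporter transcripts are read by RT-PCR, fluorescent primer extension and capillary electrophoresis after 24 h chemical treatment. The cells are HepG2 carrying transiently transfected cis-element-driven reporter units responding to endogenous factors.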

What does the source list for `O=C(O)Cc1c(Cl)ccc(Cl)c1Cl`?
outcome [1]: inactive; outcome [2]: inactive; outcome [3]: inactive; outcome [4]: inactive; outcome [5]: inactive; outcome [6]: inactive; outcome [7]: inactive; outcome [8]: inactive

Which results are given for `C=CCOCC(O)CCl` (stereo unspecified)?
outcome [9]: inactive; outcome [2]: inactive; outcome [3]: inactive; outcome [4]: inactive; outcome [10]: inactive; outcome [5]: inactive; outcome [6]: inactive; outcome [7]: inactive

With `CCC(CO)CO` as the compound, how does the outcome [9] read?
The outcome was “inactive”.

And the outcome [2]?
The outcome was “inactive”.

What about the outcome [3] of the same compound?
Its outcome is “inactive”.

What about the outcome [4] of the same compound?
The outcome was “inactive”.

And the outcome [10]?
The outcome was “inactive”.

What about the outcome [5] of the same compound?
The outcome was “inactive”.

And the outcome [6]?
Its outcome is “inactive”.

And the outcome [7]?
The outcome was “inactive”.

With `Cc1ccc([N+](=O)[O-])cc1S(=O)(=O)O` as the compound, how does the outcome [9] read?
The outcome was “inactive”.

What about the outcome [2] of the same compound?
Its outcome is “inactive”.

What about the outcome [3] of the same compound?
Its outcome is “inactive”.

What about the outcome [4] of the same compound?
The outcome was “inactive”.

What about the outcome [10] of the same compound?
Its outcome is “inactive”.

What about the outcome [5] of the same compound?
Its outcome is “inactive”.

And the outcome [6]?
Its outcome is “inactive”.

What about the outcome [7] of the same compound?
The outcome was “inactive”.

With `CC(C)=CCCC(C)C=O` (stereo unspecified) as the compound, how does the outcome [1] read?
The outcome was “inactive”.

And the outcome [2]?
Its outcome is “inactive”.

And the outcome [3]?
Its outcome is “inactive”.

What about the outcome [4] of the same compound?
The outcome was “inactive”.

And the outcome [10]?
The outcome was “inactive”.

And the outcome [6]?
Its outcome is “inactive”.

And the outcome [7]?
Its outcome is “inactive”.

And the outcome [8]?
The outcome was “inactive”.

For `CCCNC(=O)NS(=O)(=O)c1ccc(Cl)cc1`, which outcome [9] is on record?
Its outcome is “inactive”.

And the outcome [2]?
The outcome was “inactive”.

What about the outcome [3] of the same compound?
The outcome was “inactive”.

What about the outcome [4] of the same compound?
Its outcome is “inactive”.

And the outcome [10]?
Its outcome is “inactive”.

What about the outcome [5] of the same compound?
The outcome was “inactive”.

What about the outcome [6] of the same compound?
Its outcome is “inactive”.

What about the outcome [7] of the same compound?
The outcome was “inactive”.

Which results are given for `Nc1ccc(-c2ccc(F)cc2)cc1`?
outcome [1]: inactive; outcome [2]: inactive; outcome [3]: inactive; outcome [4]: inactive; outcome [10]: inactive; outcome [6]: inactive; outcome [7]: inactive; outcome [8]: inactive

What does the source list for `O=C(/C=C/C=C/c1ccc2c(c1)OCO2)N1CCCCC1`?
AC50 [1]: 69.4 µM (active); AC50 [2]: 89.5 µM (active); outcome [3]: inactive; outcome [4]: inactive; outcome [5]: inactive; AC50 [6]: 159 µM (active); AC50 [7]: 96.1 µM (active); outcome [8]: inactive

For `CCCCCCCCCCC=CC#N`, which outcome [1] is on record?
The outcome was “inactive”.

What about the outcome [2] of the same compound?
The outcome was “inactive”.

What about the outcome [3] of the same compound?
Its outcome is “inactive”.

And the outcome [4]?
The outcome was “inactive”.

What about the outcome [5] of the same compound?
Its outcome is “inactive”.

What about the outcome [7] of the same compound?
Its outcome is “inactive”.

And the outcome [8]?
The outcome was “inactive”.

Which results are given for `O=C(Cl)c1cc(C(=O)Cl)cc(C(=O)Cl)c1`?
AC50 [1]: 153 µM (active); outcome [2]: inactive; outcome [3]: inactive; outcome [4]: inactive; outcome [5]: inactive; AC50 [6]: 100 µM (active); outcome [7]: inactive

For `Nc1cccc(C(F)(F)F)c1`, which outcome [1] is on record?
Its outcome is “inactive”.

What about the outcome [2] of the same compound?
The outcome was “inactive”.

What about the outcome [3] of the same compound?
Its outcome is “inactive”.

What about the outcome [4] of the same compound?
Its outcome is “inactive”.

What about the outcome [10] of the same compound?
Its outcome is “inactive”.

And the outcome [6]?
Its outcome is “inactive”.

And the outcome [7]?
Its outcome is “inactive”.

What does the source list for `CC(=O)OC(C)C`?
outcome [1]: inactive; outcome [3]: inactive; outcome [4]: inactive; outcome [10]: inactive; outcome [5]: inactive; outcome [6]: inactive; outcome [7]: inactive

With `O=C(O)CCCCCCCCCC(=O)O` as the compound, how does the outcome [9] read?
The outcome was “inactive”.

And the outcome [2]?
The outcome was “inactive”.

And the outcome [3]?
The outcome was “inactive”.

And the outcome [4]?
The outcome was “inactive”.

What about the outcome [10] of the same compound?
Its outcome is “inactive”.

What about the outcome [5] of the same compound?
Its outcome is “inactive”.

And the outcome [6]?
The outcome was “inactive”.

What about the outcome [7] of the same compound?
The outcome was “inactive”.

Which outcome [1] does the source give for `CC/C=C\C/C=C\C/C=C\CCCCCCCC(=O)O` here?
Its outcome is “inactive”.

And the AC50 [2]?
The AC50 was 69 µM (active).

And the outcome [3]?
Its outcome is “inactive”.

And the outcome [4]?
The outcome was “inactive”.

And the outcome [10]?
The outcome was “inactive”.

What about the outcome [5] of the same compound?
The outcome was “inactive”.

What about the AC50 [6] of the same compound?
The AC50 was 188 µM (active).

What about the AC50 [7] of the same compound?
The AC50 was 140 µM (active).

What about the outcome [8] of the same compound?
Its outcome is “inactive”.

With `C=CCCCCCCCCC(=O)OCCCC` as the compound, how does the outcome [1] read?
The outcome was “inactive”.

What about the outcome [3] of the same compound?
The outcome was “inactive”.

What about the outcome [4] of the same compound?
Its outcome is “inactive”.

And the outcome [10]?
Its outcome is “inactive”.

What about the outcome [5] of the same compound?
Its outcome is “inactive”.

What about the outcome [7] of the same compound?
Its outcome is “inactive”.

And the outcome [8]?
Its outcome is “inactive”.
